BoNT-F LC inh – BoNT/F light chain protease inhibitors, primary screen, biochemical, flow cytometry, MLPCN library. Botulinum neurotoxin type F light chain protease (Clostridium botulinum). Multiplex microsphere protease cleavage assay. inhibition, % at 10 µM. 360,000 compounds, 0.22% hits. AID 588497, 2011; in the data active = inhibition above about 35%, passing the limit was not always enough; inconclusive = no clear call, values can overlap the other calls
Bead autofluor – compound fluorescence in toxin protease inhibitor counterscreen | compound autofluorescence counterscreen, microsphere flow cytometry; active compounds read high | 360,000 compounds, 3.1% hits | fluorescence intensity (concentration not given with the values); in the data active = fluorescence intensity above about 16000; inconclusive = no clear call, values can overlap the other calls
Anthrax LF inh2 – Bacillus anthracis LF protease inhibitors, primary screen, biochemical, multiplex microsphere, MLPCN library. multiplex microsphere protease cleavage assay. Lethal factor (Bacillus anthracis), P15917. 360,000 compounds, 0.12% hits. inhibition, % at 10 µM
Target sequence (P15917 whole entry, looked up): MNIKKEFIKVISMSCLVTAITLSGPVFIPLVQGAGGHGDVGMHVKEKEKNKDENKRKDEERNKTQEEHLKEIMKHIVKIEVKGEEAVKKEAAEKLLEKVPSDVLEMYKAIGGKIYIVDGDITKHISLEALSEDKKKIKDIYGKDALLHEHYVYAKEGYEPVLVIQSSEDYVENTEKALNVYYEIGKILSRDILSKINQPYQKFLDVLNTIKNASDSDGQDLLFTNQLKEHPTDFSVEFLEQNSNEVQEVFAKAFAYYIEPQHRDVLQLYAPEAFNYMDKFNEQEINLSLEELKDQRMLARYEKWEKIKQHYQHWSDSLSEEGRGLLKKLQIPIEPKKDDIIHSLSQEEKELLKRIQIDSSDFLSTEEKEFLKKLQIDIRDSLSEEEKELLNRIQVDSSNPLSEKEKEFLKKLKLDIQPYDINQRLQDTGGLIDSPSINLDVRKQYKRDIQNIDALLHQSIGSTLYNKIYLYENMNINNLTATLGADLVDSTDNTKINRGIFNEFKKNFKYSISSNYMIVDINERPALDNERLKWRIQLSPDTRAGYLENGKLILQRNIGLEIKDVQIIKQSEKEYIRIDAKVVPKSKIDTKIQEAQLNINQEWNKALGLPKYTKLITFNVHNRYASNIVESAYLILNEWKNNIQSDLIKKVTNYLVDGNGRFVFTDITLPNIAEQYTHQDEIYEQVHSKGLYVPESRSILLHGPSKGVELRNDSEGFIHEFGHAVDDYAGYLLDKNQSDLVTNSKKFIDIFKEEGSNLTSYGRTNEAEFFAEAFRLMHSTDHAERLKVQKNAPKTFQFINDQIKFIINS
BoNT-A LC inh2 – BoNT/A light chain protease inhibitors, primary screen, biochemical, flow cytometry, MLPCN library; Botulinum neurotoxin type A light chain protease (Clostridium botulinum A str. ATCC 3502); multiplex microsphere protease substrate cleavage; inhibition, % at 10 µM; AID 588499, 2011; 360,000 compounds, 0.17% hits
Each line names hits and unclear results; the compound was inactive in the other large screens. This is a sample that favours compounds with a hit; in the whole collection about 3.5% have one here. Rule as the data show it, unless noted: active = inhibition above about 30%; inconclusive = no clear call, values can overlap the other calls; inactive = below that.

COc1ccccc1NC(=O)CSc1nc2ccccc2c(=O)n1CCNC(C)=O	none
COC(=O)c1noc(-c2ccc(C)cc2)n1	Bead autofluor 23185
Cn1c(SCc2ccc(C#N)cc2)nnc1-c1cccc(Cl)c1	Bead autofluor 16948
CCS(=O)(=O)N1Cc2ccccc2CC1C(=O)Nc1ccc(NC(C)=O)cc1 (configuration not stated)	none
C=CCn1c(O)c(N=NC(=S)Nc2ccccc2F)c2ccccc21	none
Cc1ccnc(SCC(=O)N2CCN(c3ccccc3)CC2)n1	Bead autofluor 21477
O=c1[nH]c(CN2CCCCC2)nc2ccccc12	none
CCc1ccc(C(=O)Nc2ccc3c(c2)n(C)c(=O)n3C)cc1	none
O=C1NC2(c3ccccc3)NC(=O)NC2(c2ccccc2)N1 (configuration not stated)	none
CCNC(=O)CC1SC(=Nc2ccc(Cl)cc2)N(CC)C1=O (configuration not stated)	none
Cc1ccc(-c2cc(C(=O)Nc3c(C)n(C)n(-c4ccccc4)c3=O)[nH]n2)c(O)c1	Bead autofluor 22384, BoNT-A LC inh2 inconclusive
O=C1N(CN2CCC3(CC2)OCCO3)c2ccccc2C12OCCCO2	Bead autofluor 22108
Oc1c(C=C2N=c3ccccc3=N2)sc(=S)n1C1CCCC1	Anthrax LF inh2 39.4, BoNT-A LC inh2 70.4
CC(=O)NCCn1c(SCC(=O)c2ccc(Cl)cc2)nc2ccccc2c1=O	Bead autofluor 21199, BoNT-A LC inh2 inconclusive
COc1ccc(NC(=O)C(CC(=O)O)Cc2ccccc2)cc1 (configuration not stated)	Bead autofluor 22396
O=S(=O)(NCc1cccs1)c1cccc2cccnc12	Bead autofluor 17165
CCN(CC)c1ccc(NC(=O)Cn2nnc(-c3cccc(OC)c3OC)n2)c(C)c1	Bead autofluor 20991
O=C(/C=C/c1cccc(F)c1)NCCCn1ccnc1	none
Cc1onc(-c2ccccc2Cl)c1C(=O)Nc1ccc(-c2cn3cccnc3n2)cc1	Bead autofluor 16485, BoNT-A LC inh2 inconclusive
CCCN(CCC)C1Sc2ccc(C(=O)OC)cc2NC1=O (configuration not stated)	Bead autofluor 19484
CCc1ccccc1NC(=O)C1CC(c2ccc(F)cc2)=NO1 (configuration not stated)	none
COc1cccc(OC)c1-c1nn2c(-c3ccccc3Cl)nnc2s1	Bead autofluor 21844
CC12CCC(=O)C=C1CCC1C2CCC2(C)C(c3csc(N)n3)CCC12 (configuration not stated)	none
Cc1ccc(Nc2nc(-c3ccc(S(=O)(=O)N4CCCC4)cc3)cs2)cc1C	Bead autofluor 25361
O=C(O)c1cccc(Nc2ccnc(Nc3cccc(C(=O)O)c3)n2)c1	none
Cc1cc(C)cc(OCC(=O)Nc2cccc(C(=O)O)c2)c1	Bead autofluor 17933, BoNT-A LC inh2 inconclusive
COC(=O)c1oc2c(c1C)C(=O)CC(C)(C)C2	none
O=C(NCc1ccco1)c1cc2n(n1)C(C(F)(F)F)CC(c1ccc(Cl)c(Cl)c1)N2 (configuration not stated)	Bead autofluor 17695
COc1ccc(-c2nnc3c4ccccc4c(C)nn23)cc1	Bead autofluor 22622
Cc1ccc(-n2c(Cc3cccn3C)nnc2SCC(=O)Nc2ccc3c(c2)OCO3)cc1	Bead autofluor 24086
CC(=O)Nc1ccc(C(=O)Cn2nnc3ccccc3c2=O)cc1	Bead autofluor 18940
CC1CC(=O)NN=C1c1ccc(N(C)C)c([N+](=O)[O-])c1 (configuration not stated)	Bead autofluor 18577
COc1cc(S(=O)(=O)NC2CCCC2)ccc1F	Bead autofluor 16811
COc1ccc(CCNCc2ccccn2)cc1OC	Bead autofluor 16567
CCN1/C(=C\C=C\C2=[N+](CC)c3ccccc3C2(C)C)C(C)(C)c2ccccc21	BoNT-A LC inh2 92
c1ccc2c(CN3CCCCCCC3)c[nH]c2c1	Bead autofluor 17395
Cn1cc(C2N3CC4(C)CN2CC(C)(C3)C4=O)c2ccccc21 (configuration not stated)	none
Oc1c(C=C2N=c3ccccc3=N2)sc(=S)n1-c1ccc(F)cc1	Anthrax LF inh2 34.4, BoNT-A LC inh2 54.1
CCOc1ccc(N(CCC#N)S(=O)(=O)c2ccc(OC)cc2)cc1	Bead autofluor 20566
COc1ccc(N2CCN(C(c3cc4cc(C)ccc4[nH]c3=O)c3nnnn3Cc3ccccc3)CC2)cc1 (configuration not stated)	Bead autofluor 20480
N#Cc1sc2nc(-c3cccs3)cc(-c3ccccc3)c2c1N	none
Cc1ccnc(N2CCC(C(=O)Nc3nnc(C)s3)CC2)n1	Bead autofluor inconclusive
COc1ccc(S(=O)(=O)Nc2ccc(F)cc2F)cc1C(=O)N1CCOCC1	none
CC(C)Nc1nc(NC(C)C)nc(N(C)N)n1	none
Cc1ccccc1Nc1nnc(-c2ccc(C(=O)NCCO)cc2)c2ccccc12	none
Cc1ccc(S(=O)(=O)N2CC(=O)Nc3ccccc32)cc1	none
O=C(c1ccco1)N1CCN(Cc2nc3ccccc3[nH]2)CC1	none
CCN(C[C@H]1N[C@@](CC)(C(=O)OC)[C@H]2C(=O)N(C)C(=O)[C@@H]12)S(=O)(=O)c1ccc(OC(F)(F)F)cc1	none
O=C(CN1CCN(Cc2cccc(C(F)(F)F)c2)CC1)NCC(=O)Nc1ccc(F)c(F)c1F	none
CCc1nnc(NC(=O)C2CCCCC2)s1	Bead autofluor 22291
COc1ccc(NC(=O)CN(C)C(=O)C23CC4CC(CC(C4)C2)C3)cc1	none
COc1ccc(CCNc2ccncn2)cc1	none
COc1ccc(COC(=O)CN2C(=O)NC3(CCCC3)C2=O)cc1F	Bead autofluor inconclusive
Cc1cccnc1NC(=O)CNC(=O)c1ccccc1	none
CN(C)S(=O)(=O)n1cnc([C@@H]2[C@@H]3C(=O)OC[C@@H]3C[C@]23N=CN(Cc2ccccc2)C3=O)c1	none
Cc1c(C)c(C)c(S(=O)(=O)NCCC(=O)N2CCN(Cc3ccc(C#N)cc3)CC2)c(C)c1C	none
COc1ccc(C2=NN(C(=O)CSc3nc(=O)n4cccc(C)c4n3)C(c3ccc(C)cc3)C2)cc1 (configuration not stated)	none
COc1cc(OC)c(C2CC(=O)N3CN(C)CSC3=C2C#N)cc1OC (configuration not stated)	none
Cc1ccc(-c2n[nH]c(=S)n2Cc2ccccc2)cc1	Bead autofluor 22893, BoNT-A LC inh2 inconclusive
Cc1ccc(OC(=O)NC2CCS(=O)(=O)C2)cc1C (configuration not stated)	Bead autofluor 23723
CC(NC(=O)c1ccccc1F)C1CC1 (configuration not stated)	none
NCCc1c[nH]c2ccccc12	none

Screening results as filed in PubChem BioAssay.
